In PubChem BioAssay (EPA / NIEHS):
Several values for one entry are separate records, joined by “and”; a condition that tells them apart may be missing. Identical values can stand only once. Inconclusive results are not listed. Some structures have more than one record in an assay (separate samples or runs), and their calls can disagree. Activity calls are given as the source filed them. The calls were made as follows, unless noted: active = hit-call score of the fitted dose curve at least 0.9, where 1 is the maximum; inactive = score below 0.9.

Assays:
[1] = CCTE_Padilla_ZF_Score.Craniofacial: CCTE's 144 Hour Post-fertilization zebrafish Assay Score for Craniofacial Malformation, Padilla Lab (AID 2284405)
How it was run: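 Wild-type zebrafish embryos (with chorions), one per well in 10% Hanks', were dosed at 6–8 hpf in sealed plates and kept at 26C. They were rinsed at 5 dpf. At 6 dpf two blinded assessors scored craniofacial malformations by brightfield stereomicroscopy.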

[2] = CCTE_Padilla_ZF_Score.Edema: CCTE's 144 Hour Post-fertilization zebrafish Assay Score for Edema Malformation, Padilla Lab (AID 2284406)
How it was run: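 Wild-type zebrafish embryos, one per well in Hanks' solution, dosed at 6-8 hpf, sealed and reared at 26C on a 14:10 h cycle; rinsed on 5 dpf. At 6 dpf, blinded assessors scored edema by stereomicroscopy.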

[3] = CCTE_Padilla_ZF_Score.Spine: CCTE's 144 Hour Post-fertilization zebrafish Assay Score for Spine Malformation, Padilla Lab (AID 2284407)
How it was run: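 Wild-type zebrafish embryos, one per well in Hanks' solution, dosed at 6–8 hpf in sealed plates at 26C, 14:10 h light:dark; rinsed at 5 dpf. Two blinded assessors scored spinal defects by stereomicroscopy at 6 dpf; fitted versus DMSO.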

[4] = CCTE_Padilla_ZF_Score.Swim_bladder: CCTE's 144 Hour Post-fertilization zebrafish Assay Score for Swim Bladder Malformation, Padilla Lab (AID 2284408)
How it was run: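 Wild-type zebrafish embryos, one per well in 10% Hanks', dosed at 6–8 hpf, sealed, reared at 26C and rinsed at 5 dpf. Blinded assessors scored uninflated swim bladder by stereomicroscopy at 6 dpf, relative to DMSO.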

SERPINA7 (gene 6906) = test: CCTE_GLTED_hTBG: CCTE's human Thyroxine-binding Globulin (TBG) Inhibition Assay, Great Lakes Toxicology and Ecology Division (GLTED) Lab (AID 2284343; active = hit-call score of the fitted dose curve at least 0.9, where 1 is the maximum;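 also: active chemicals lower fluorescence versus DMSO baseline by displacing probe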)
How it was run: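 hTBG + test chem, 2 h; ANSA probe displacement; fluorescence readout ex380/em475; DMSO = neg ctrl/baseline; cell-free.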

[5] = test system: SRY-box transcription factor 17 (SOX17) Protein Expression, Deisenroth Lab, SOX17 (gene 64321); test: CCTE_Deisenroth_DEVTOX-GLR_legacy_Sox17: (Legacy) CCTE's DevTox GLR-Endo Assay Evaluation of SRY-box transcription factor 17 (SOX17) Protein Expression, Deisenroth Lab (AID 2284341); details: actives raise or lower the signal
How it was run: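 Endoderm-differentiation readout in RUES2-GLR human pluripotent cells at 48 h, concentrations spanning 1 nM - 200 uM. Sox17-positive cells divided by total cell count; gain or loss relative to DMSO solvent control, n=4 experimental replicates.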

[6] = test system: SRY-box transcription factor 2 (SOX2) Protein Expression, Deisenroth Lab, SOX2 (gene 6657); test: CCTE_Deisenroth_DEVTOX-GLR_legacy_Sox2: (Legacy) CCTE's DevTox GLR-Endo Assay Evaluation of SRY-box transcription factor 2 (SOX2) Protein Expression, Deisenroth Lab (AID 2284346)
How it was run: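 RUES2-GLR human pluripotent cells were differentiated for 48 h with two chemical doses 24 h apart, over 1 nM-200 uM. Sox2+ cells were those above 5x BMAD of the endoderm-control median; percent Sox2+ minus the 0.2% DMSO median was used, from n=4 replicates.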

[7] = CCTE_Mundy_HCI_iCellGluta_NOG_NeuriteCount: CCTE's Neurite Outgrowth Assay in iCellGluta cells for Neurite Count, Mundy Lab (AID 2284342; active = hit-call score of the fitted dose curve at least 0.9, where 1 is the maximum;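 also: chemical exposure about 48 hours starting 2 hours after plating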)
[8] = Tanguay_ZF_120hpf_MO24: Oregon State University Tanguay Lab 24 Hour Post-fertilization zebrafish Assay for Mortality (AID 2284389)
How it was run: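 Dechorionated wild-type zebrafish embryos, 1 per well, statically exposed from 6 hpf at 28C, 0.64% DMSO final. Mortality scored as binary present/absent at 24 hpf by brightfield microscopy, relative to DMSO.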

[9] = Tanguay_ZF_120hpf_DP24: Oregon State University Tanguay Lab 24 Hour Post-fertilization zebrafish Assay for Delayed Development (AID 2284390)
How it was run: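 Dechorionated 5D wild-type zebrafish embryos exposed statically from 6 hpf, one per well, 0.64% DMSO final, 28 C, sealed and dark. Developmental progression scored at 24 hpf by brightfield as binary present/absent; dead embryos excluded.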

[10] = Tanguay_ZF_120hpf_CRAN: Oregon State University Tanguay Lab 120 Hour Post-fertilization zebrafish Assay for Craniofacial Malformation (AID 2284397)
How it was run: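 Dechorionated Tropical 5D wild-type zebrafish embryos, one per well, were statically exposed from 6 to 120 hpf at 28C in 0.64% DMSO, with 5uM trimethyltin chloride as positive control. Craniofacial malformation was scored present/absent by brightfield microscopy, relative to DMSO.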

[11] = Tanguay_ZF_120hpf_AXIS: Oregon State University Tanguay Lab 120 Hour Post-fertilization zebrafish Assay for Axial Malformation (AID 2284398)
How it was run: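 Dechorionated 5D wild-type zebrafish embryos exposed statically, one per well, from 6 to 120 hpf at 28C, 0.64% DMSO. Axial malformation scored as present/absent by brightfield microscopy at 120 hpf; dead embryos not scored.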

[12] = Tanguay_ZF_120hpf_MORT: Oregon State University Tanguay Lab 120 Hour Post-fertilization zebrafish Assay for Mortality (AID 2284399)
How it was run: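 Dechorionated wild-type Tropical 5D zebrafish embryos, one per well from 6 hpf, static exposure to 120 hpf at 28C in sealed dark plates, 0.64% DMSO final. Mortality scored as binary by brightfield at 24 and 120 hpf.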

[13] = Tanguay_ZF_120hpf_EDEM: Oregon State University Tanguay Lab 120 Hour Post-fertilization zebrafish Assay for Edema Malformation (AID 2284400)
How it was run: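 Dechorionated Tropical 5D wild-type embryos, one per well, statically exposed from 6 to 120 hpf at 28C in 0.64% DMSO. Edema scored present/absent by brightfield microscopy at 120 hpf; dead embryos not scored; fit versus DMSO.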

[14] = Tanguay_ZF_120hpf_BRN: Oregon State University Tanguay Lab 120 Hour Post-fertilization zebrafish Assay for Brain Region Malformation (AID 2284402)
How it was run: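 Dechorionated wild-type Tropical 5D zebrafish embryos exposed statically from 6 to 120 hpf at 28C, one per well, 0.64% DMSO final. Brain malformation scored at 120 hpf by brightfield as present/absent; dead embryos not scored.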

[15] = Tanguay_ZF_120hpf_TCHR: Oregon State University Tanguay Lab 120 Hour Post-fertilization zebrafish Assay for Touch Responsive (AID 2284403)
How it was run: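 Dechorionated Tropical 5D wild-type zebrafish embryos, one per well from 6 hpf, were statically exposed to 120 hpf at 28 °C (0.64% DMSO). Touch response was scored present/absent at 120 hpf and not scored in dead larvae.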

[16] = Tanguay_ZF_120hpf_ANY: Oregon State University Tanguay Lab 120 Hour Post-fertilization zebrafish Assay for Any Mortality and Malformation (AID 2284404)
How it was run: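 Dechorionated Tropical 5D wild-type embryos, one per well from 6 hpf, static exposure in sealed, dark plates at 28C until 120 hpf, 0.64% DMSO final. Brightfield scoring of mortality and malformations as binary presence/absence, pooling 13 morphology endpoints.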

[17] = CCTE_Deisenroth_H295R-HTRF_384WELL_ESTRADIOL: CCTE's H295R-HTRF Assay Evaluation of Estradiol Concentration, Deisenroth Lab (AID 2284361); details: actives raise or lower the signal
How it was run: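 H295R cells exposed 48 h to chemicals at 0.001 - 100 uM final (nine points, triplicate); estradiol in conditioned medium measured by HTRF immunoassay, fitted bidirectionally versus DMSO. Viability by CellTiter-Glo on same plates.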

[18] = CCTE_Deisenroth_H295R-HTRF_384WELL_TESTOSTERONE: CCTE's H295R-HTRF Assay Evaluation of Testosterone Concentration, Deisenroth Lab (AID 2284373); details: actives raise or lower the signal
How it was run: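 Testosterone secreted into medium was quantified by direct HTRF immunoassay after a 48 h treatment of H295R adrenocortical cells (nine concentrations, 0.001–100 uM final). Gain or loss fitted relative to DMSO; CellTiter-Glo viability read on same plates.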

[19] = CCTE_Deisenroth_H295R-HTRF_384WELL_CTOX: Cytotoxicity Assessment in CCTE's H295R-HTRF Assay, Deisenroth Lab (AID 2284380; active = hit-call score of the fitted dose curve at least 0.9, where 1 is the maximum)
How it was run: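 H295R adrenocortical carcinoma cells plated 24 h, then exposed 48 h to nine-point series 0.001–100 uM final, triplicate, n=5. ATP measured by CellTiter-Glo 2.0 luminescence on same plates after medium collection; loss versus DMSO.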

NCC(F)(F)C(F)(F)C(F)(F)C(F)(F)C(F)(F)C(F)(F)C(F)(F)F
outcome [1]: inactive
outcome [2]: inactive
outcome [3]: inactive
outcome [4]: inactive

ClC1=C(Cl)C(Cl)(Cl)C(Cl)=C1Cl
AC50 (SERPINA7 (gene 6906)): 23.9 µM (active)

CC(O)CO (stereo not drawn)
outcome [5]: inactive
outcome [6]: inactive

FC(F)(I)C(F)(F)C(F)(F)C(F)(F)C(F)(F)C(F)(F)I
AC50 [1]: 34.5 µM (active) and 26.6 µM (active)
AC50 [2]: 19.1 µM (active) and 5.34 µM (active)
AC50 [3]: 6.93 µM (active)
outcome [3]: inactive
AC50 [4]: 10.9 µM (active) and 8.3 µM (active)

C=C(C)C(=O)OCCC(F)(F)C(F)(F)C(F)(F)C(F)(F)C(F)(F)C(F)(F)F
outcome [7]: inactive
outcome [8]: inactive
outcome [9]: inactive
outcome [10]: inactive
outcome [11]: inactive
outcome [12]: inactive
outcome [13]: inactive
outcome [14]: inactive
outcome [15]: inactive
outcome [16]: inactive
outcome [1]: inactive
outcome [2]: inactive
outcome [3]: inactive
outcome [4]: inactive

O=C(O)Cc1cc(I)c(Oc2cc(I)c(O)c(I)c2)c(I)c1
AC50 (SERPINA7 (gene 6906)): 0.0197 µM (active)

CC[C@H](c1ccc(O)cc1)[C@@H](CC)c1ccc(O)cc1
AC50 (SERPINA7 (gene 6906)): 8.97 µM (active)

CC1=C(/C=C/C(C)=C/C=C/C(C)=C/C(=O)O)C(C)(C)CCC1
AC50 [5]: 0.109 µM (active)
AC50 [6]: 82.8 µM (active)

COc1ccc([N+](=O)[O-])cc1N
AC50 (SERPINA7 (gene 6906)): 50 µM (active)

OCCC(F)(F)C(F)(F)C(F)(F)C(F)(F)C(F)(F)C(F)(F)C(F)(F)C(F)(F)F
outcome [7]: inactive
outcome [8]: inactive
outcome [9]: inactive
outcome [10]: inactive
outcome [11]: inactive
outcome [12]: inactive
outcome [13]: inactive
outcome [14]: inactive
outcome [15]: inactive
outcome [16]: inactive
outcome [1]: inactive
outcome [2]: inactive
outcome [3]: inactive
outcome [4]: inactive

O=C(O)c1ccccc1C(c1ccc(O)cc1)c1ccc(O)cc1
AC50 (SERPINA7 (gene 6906)): 49.9 µM (active)

CC#C[C@]1(O)CC[C@H]2[C@@H]3CCC4=CC(=O)CCC4=C3[C@@H](c3ccc(N(C)C)cc3)C[C@@]21C
AC50 [7]: 58.9 µM (active)
outcome [7]: inactive
outcome [17]: inactive
outcome [18]: inactive
outcome [19]: inactive

NC(=O)N1C(=O)C(C(=O)c2cc(Cl)cs2)c2cc(F)c(Cl)cc21 (stereo not drawn)
AC50 (SERPINA7 (gene 6906)): 7.27 µM (active)

OCCC(F)(F)C(F)(F)C(F)(F)C(F)(F)C(F)(F)C(F)(F)F
outcome [7]: inactive
outcome [8]: inactive
outcome [9]: inactive
outcome [10]: inactive
outcome [11]: inactive
outcome [12]: inactive
outcome [13]: inactive
outcome [14]: inactive
outcome [15]: inactive
outcome [16]: inactive
AC50 [1]: 30.1 µM (active)
AC50 [2]: 16.5 µM (active)
outcome [3]: inactive
AC50 [4]: 52.7 µM (active)

O=[N+]([O-])c1ccc(O)cc1
AC50 (SERPINA7 (gene 6906)): 33.3 µM (active) and 47.2 µM (active)

CC[C@H](C)[C@@H](C(=O)O)n1sc2ccccc2c1=O
AC50 (SERPINA7 (gene 6906)): 18.2 µM (active)

CCCCCCCCCCCCc1ccccc1S(=O)(=O)O
AC50 (SERPINA7 (gene 6906)): 4.89 µM (active)

Cc1cc(C)c(O)c(C)c1
outcome (SERPINA7 (gene 6906)): inactive

CC(C)(C)CC(C)(C)c1ccc(O)c(-n2nc3ccccc3n2)c1
AC50 (SERPINA7 (gene 6906)): 16.3 µM (active)

C[C@@H]1C[C@H]2[C@@H]3CCC4=CC(=O)C=C[C@]4(C)[C@@]3(F)[C@@H](O)C[C@]2(C)[C@@]1(O)C(=O)COP(=O)(O)O
outcome [5]: inactive
outcome [6]: inactive
